{"source": "PubChem BioAssay (Tox21)", "note": "Calls of active or inactive are those of the source. Calls come from the whole dose curve; as a rule, active = well fitted curve in the direction sought with a large enough effect in the repeat runs; inconclusive = weak or mixed curves; inactive = flat fitted curve, though single readings scatter. % is set by controls: 0 for no effect and ±100 for the full control effect."}
{"test": "qHTS assay to test for compound auto fluorescence at 535 nm (green) in HepG2 cell free culture (AID 720686)", "conditions": "Cell-free medium, green autofluorescence 485/535 nm; series mostly up to 91.3 µM; fluorescence, % of fluorescein control: at the top concentration"}
{"smiles": "Nc1ccn([C@@H]2O[C@H](CO)[C@@H](O)C2(F)F)c(=O)n1", "fluorescence, % of fluorescein control": "0.0017% [at 46 µM] (inactive)"}
{"smiles": "Clc1cc(Cl)c(Cl)nc1Cl", "fluorescence, % of fluorescein control": "-0.0944% (inactive)"}
{"smiles": "C=COC(=O)C(C)(CC)CCC(C)C", "note": "(centres undefined)", "fluorescence, % of fluorescein control": "0.0445% (inactive)"}
{"smiles": "CC1=NS(=O)(=O)c2cc(Cl)ccc2N1", "fluorescence, % of fluorescein control": "0.0045% [at 46 µM] (inactive)"}
{"smiles": "Cc1ccc(C(=O)c2ccc(CC(=O)O)n2C)cc1", "fluorescence, % of fluorescein control": "-0.0798% [at 18.6 µM] (inactive)"}
{"smiles": "CN(C)CCN(C)CCN(C)C", "fluorescence, % of fluorescein control": "-0.044% (inactive)"}
{"smiles": "CN(C)[C@@H]1C(=O)C(C(=O)NCN2CCCC2)=C(O)[C@@]2(O)C(=O)C3=C(O)c4c(O)cccc4[C@@](C)(O)C3C[C@@H]12", "note": "(some centres undefined)", "outcome": "inactive"}
{"smiles": "CC(C)CC(C)(N)C#N", "note": "(centres undefined)", "fluorescence, % of fluorescein control": "0.0094% [at 95.7 µM] (inactive)"}
{"smiles": "C=C(C)C(=O)OCCOCCOCCOCCOC(=O)C(=C)C", "fluorescence, % of fluorescein control": "-0.0149% (inactive)"}
{"smiles": "CO[C@@]1(NC(=O)C(C(=O)O)c2ccc(O)cc2)C(=O)N2C(C(=O)O)=C(CSc3nnnn3C)CO[C@@H]21", "note": "(some centres undefined)", "fluorescence, % of fluorescein control": "0.0104% [at 18.6 µM] (inactive)"}
{"smiles": "C[N+]1(C)CCCC(OC(=O)C(O)(c2ccccc2)c2ccccc2)C1", "note": "(centres undefined)", "fluorescence, % of fluorescein control": "-0.0015% [at 18.6 µM] (inactive)"}
{"smiles": "COc1cc(C(=O)NCc2ccc(OCCN(C)C)cc2)cc(OC)c1OC", "fluorescence, % of fluorescein control": "0.123% [at 18.6 µM] (inactive)"}
{"smiles": "CN1CCC(=C2c3ccccc3CCc3cccnc32)CC1", "fluorescence, % of fluorescein control": "0.0837% [at 46 µM] (inactive)"}
{"smiles": "NO", "fluorescence, % of fluorescein control": "0.0277% [at 95.7 µM] (inactive)"}
{"smiles": "O=C(CO)[C@@H](O)[C@H](O)[C@H](O)CO", "outcome": "inactive"}
{"smiles": "CC1=NN(c2cccc(S(=O)(=O)O)c2)C(=O)C1", "fluorescence, % of fluorescein control": "-0.005% (inactive)"}
{"smiles": "O=C(c1ccccc1)C1(O)CCCCC1", "fluorescence, % of fluorescein control": "0.0933% (inactive)"}
{"smiles": "CCCCc1nc(Cl)c(CO)n1Cc1ccc(-c2ccccc2-c2nn[nH]n2)cc1", "fluorescence, % of fluorescein control": "-0.0773% [at 46 µM] (inactive)"}
{"smiles": "[O-][n+]1cccc(CO)c1", "fluorescence, % of fluorescein control": "0.0431% [at 46 µM] (inactive)"}
{"smiles": "CCCCCCCCCCCCCCCCCCO", "fluorescence, % of fluorescein control": "-0.112% [at 46 µM] (inactive)"}
{"smiles": "CN1CCN(c2cc3c(nn2)Oc2ccccc2N3C)CC1", "fluorescence, % of fluorescein control": "-0.0275% [at 46 µM] (inactive)"}
{"smiles": "OCCc1ccccn1", "fluorescence, % of fluorescein control": "-0.151% (inactive)"}
{"smiles": "Nc1ccn([C@@H]2O[C@H](CO)[C@@H](O)C2O)c(=O)n1", "note": "(some centres undefined)", "outcome": "inactive"}
{"smiles": "COCCOC[C@H](CC1(C(=O)NC2CCC(C(=O)O)CC2)CCCC1)C(=O)Oc1ccc2c(c1)CCC2", "note": "(some centres undefined)", "fluorescence, % of fluorescein control": "-0.0692% (inactive)"}
{"smiles": "COc1cc(-c2ccc(=O)[nH]n2)ccc1OC(F)F", "fluorescence, % of fluorescein control": "-0.0295% [at 46 µM] (inactive)"}
{"smiles": "CC(=O)c1cnccn1", "fluorescence, % of fluorescein control": "-0.0017% [at 95.7 µM] (inactive)"}
{"smiles": "CCCCc1ccc2c(n1)[C@@H](c1ccc(OC)cc1C[C@H](C)C(=O)O)[C@H](C(=O)O)[C@H]2c1ccc2c(c1)OCO2", "fluorescence, % of fluorescein control": "-0.118% (inactive)"}
{"smiles": "CNC(=O)Nc1ccc(Cl)c(Cl)c1", "fluorescence, % of fluorescein control": "-0.0489% (inactive)"}
{"smiles": "O=C(O)c1cc(C(=O)O)cc(C(=O)O)c1", "fluorescence, % of fluorescein control": "0.0364% [at 95.7 µM] (inactive)"}
{"smiles": "COC(=O)Nc1ccc(Cl)c(Cl)c1", "fluorescence, % of fluorescein control": "0.0603% (inactive)"}
{"smiles": "CCC(C(=O)NC(=O)NC(C)=O)c1ccccc1", "note": "(centres undefined)", "fluorescence, % of fluorescein control": "-0.139% [at 46 µM] (inactive)"}
{"smiles": "CCCCS(=O)(=O)N[C@@H](Cc1ccc(OCCCCC2CCNCC2)cc1)C(=O)O", "fluorescence, % of fluorescein control": "-0.127% [at 46 µM] (inactive)"}
{"smiles": "CCC(C)(CN(C)C)OC(=O)c1ccccc1", "note": "(centres undefined)", "fluorescence, % of fluorescein control": "0.0276% [at 18.6 µM] (inactive)"}
{"smiles": "OCCCCCO", "fluorescence, % of fluorescein control": "0.188% [at 95.7 µM] (inactive)"}
{"smiles": "Nc1ccn([C@@H]2O[C@H](CO)[C@@H](O)[C@@H]2O)c(=O)n1", "fluorescence, % of fluorescein control": "0.0792% (inactive)"}
{"smiles": "CC[N+](CC)(CC(=O)Nc1c(C)cccc1C)Cc1ccccc1", "note": "(tested in a mixture with another compound)", "fluorescence, % of fluorescein control": "0.0049% (inactive)"}
{"test": "qHTS assay to test for compound auto fluorescence at 460 nm (blue) in HepG2 cells (AID 720687)", "conditions": "autofluorescence 405/460 nm, 1 h; series mostly up to 91.3 µM; fluorescence, % of fluorescent control: at the top concentration", "summary_of_the_method": "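HepG2 cells in MEM with 10% FBS, attached overnight at 37 C, were exposed to compound or DMSO for 1 hr at 37 C, 5% CO2. Blue fluorescence was read at 405/460 nm, with triamterene as reference fluorophore.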"}
{"smiles": "Nc1ccn([C@@H]2O[C@H](CO)[C@@H](O)C2(F)F)c(=O)n1", "fluorescence, % of fluorescent control": "-0.0641% [at 46 µM] (inactive)"}
{"smiles": "Clc1cc(Cl)c(Cl)nc1Cl", "fluorescence, % of fluorescent control": "0.0329% (inactive)"}
{"smiles": "CC1=NS(=O)(=O)c2cc(Cl)ccc2N1", "fluorescence, % of fluorescent control": "-0.0291% [at 46 µM] (inactive)"}
{"smiles": "Cc1ccc(C(=O)c2ccc(CC(=O)O)n2C)cc1", "fluorescence, % of fluorescent control": "-0.0013% [at 18.6 µM] (inactive)"}
{"smiles": "CN(C)CCN(C)CCN(C)C", "fluorescence, % of fluorescent control": "-0.0527% (inactive)"}
{"smiles": "CN(C)[C@@H]1C(=O)C(C(=O)NCN2CCCC2)=C(O)[C@@]2(O)C(=O)C3=C(O)c4c(O)cccc4[C@@](C)(O)C3C[C@@H]12", "note": "(some centres undefined)", "outcome": "inactive"}
{"smiles": "C=C(C)C(=O)OCCOCCOCCOCCOC(=O)C(=C)C", "fluorescence, % of fluorescent control": "-0.157% (inactive)"}
{"smiles": "CO[C@@]1(NC(=O)C(C(=O)O)c2ccc(O)cc2)C(=O)N2C(C(=O)O)=C(CSc3nnnn3C)CO[C@@H]21", "note": "(some centres undefined)", "fluorescence, % of fluorescent control": "0.208% [at 18.6 µM] (inactive)"}
{"smiles": "C[N+]1(C)CCCC(OC(=O)C(O)(c2ccccc2)c2ccccc2)C1", "note": "(centres undefined)", "fluorescence, % of fluorescent control": "-0.102% [at 18.6 µM] (inactive)"}
{"smiles": "COc1cc(C(=O)NCc2ccc(OCCN(C)C)cc2)cc(OC)c1OC", "fluorescence, % of fluorescent control": "0.157% [at 18.6 µM] (inactive)"}
{"smiles": "CN1CCC(=C2c3ccccc3CCc3cccnc32)CC1", "fluorescence, % of fluorescent control": "0.022% [at 46 µM] (inactive)"}
{"smiles": "O=C(CO)[C@@H](O)[C@H](O)[C@H](O)CO", "outcome": "inactive"}
{"smiles": "CC1=NN(c2cccc(S(=O)(=O)O)c2)C(=O)C1", "fluorescence, % of fluorescent control": "-0.0791% (inactive)"}
{"smiles": "O=C(c1ccccc1)C1(O)CCCCC1", "fluorescence, % of fluorescent control": "-0.0063% (inactive)"}
{"smiles": "CCCCc1nc(Cl)c(CO)n1Cc1ccc(-c2ccccc2-c2nn[nH]n2)cc1", "fluorescence, % of fluorescent control": "0.0265% [at 46 µM] (inactive)"}
{"smiles": "[O-][n+]1cccc(CO)c1", "fluorescence, % of fluorescent control": "-0.0269% [at 46 µM] (inactive)"}
{"smiles": "CCCCCCCCCCCCCCCCCCO", "fluorescence, % of fluorescent control": "0.0173% [at 46 µM] (inactive)"}
{"smiles": "CN1CCN(c2cc3c(nn2)Oc2ccccc2N3C)CC1", "fluorescence, % of fluorescent control": "1.27% [at 46 µM] (inactive)"}
{"smiles": "OCCc1ccccn1", "fluorescence, % of fluorescent control": "-0.419% (inactive)"}
{"smiles": "Nc1ccn([C@@H]2O[C@H](CO)[C@@H](O)C2O)c(=O)n1", "note": "(some centres undefined)", "outcome": "inactive"}
{"smiles": "COCCOC[C@H](CC1(C(=O)NC2CCC(C(=O)O)CC2)CCCC1)C(=O)Oc1ccc2c(c1)CCC2", "note": "(some centres undefined)", "fluorescence, % of fluorescent control": "-0.104% (inactive)"}
{"smiles": "COc1cc(-c2ccc(=O)[nH]n2)ccc1OC(F)F", "fluorescence, % of fluorescent control": "-0.0278% [at 46 µM] (inactive)"}
{"smiles": "CC(=O)c1cnccn1", "fluorescence, % of fluorescent control": "-0.0018% [at 95.7 µM] (inactive)"}
{"smiles": "CNC(=O)Nc1ccc(Cl)c(Cl)c1", "fluorescence, % of fluorescent control": "-0.0336% (inactive)"}
{"smiles": "CCC(C)(CN(C)C)OC(=O)c1ccccc1", "note": "(centres undefined)", "fluorescence, % of fluorescent control": "-0.0227% [at 18.6 µM] (inactive)"}
{"smiles": "OCCCCCO", "fluorescence, % of fluorescent control": "0.0417% [at 95.7 µM] (inactive)"}
{"smiles": "Nc1ccn([C@@H]2O[C@H](CO)[C@@H](O)[C@@H]2O)c(=O)n1", "fluorescence, % of fluorescent control": "-0.0105% (inactive)"}
{"smiles": "CC[N+](CC)(CC(=O)Nc1c(C)cccc1C)Cc1ccccc1", "note": "(tested in a mixture with another compound)", "fluorescence, % of fluorescent control": "-0.0959% (inactive)"}
